# Test results from article PMC11062922 (Nature Chemical Biology, 2023).
# Read-outs that look alike come from different tables or passages of the source.
# Legend:
# Set-up in all cases: species or system human, MV4-11 + K-562 + COLO205 + SK-N-BE2 + OVCAR-8
# CDC42BPG = conditions: read-out: apparent Kd, n = 1
# IRAK3 = conditions: read-out: apparent Kd; compound concentrations:100 nM and 1000 nM (sheet 'Samples'); n = 1
# MAPK14 = conditions: read-out: apparent Kd, n = 1
# PIK3CA = conditions: read-out: apparent Kd; compound concentrations:100 nM and 1000 nM (sheet 'Samples'); n = 1
# PIK3CD = conditions: read-out: apparent Kd; compound concentrations:100 nM and 1000 nM (sheet 'Samples'); n = 1
# PIM1 = conditions: read-out: apparent Kd; compound concentrations:100 nM and 1000 nM (sheet 'Samples'); n = 1
# STK16 = conditions: read-out: apparent Kd; compound concentrations:100 nM and 1000 nM (sheet 'Samples'); n = 1
# CAMK2B = conditions: read-out: apparent Kd, compound concentrations: 100 nM and 1000 nM (sheet 'Samples'), n = 1
# FLT3 = conditions: read-out: apparent Kd; compound concentrations: 100 nM and 1000 nM (sheet 'Samples'), CATDS: 7.5963882735203103E-2; n = 1
# FYN = conditions: read-out: apparent Kd; compound concentrations: 100 nM and 1000 nM (sheet 'Samples'), CATDS: 6.1091429900981202E-2; n = 1
# HCK = conditions: read-out: apparent Kd; compound concentrations: 100 nM and 1000 nM (sheet 'Samples'), CATDS: 0.204546800943642; n = 1
# LCK = conditions: read-out: apparent Kd; compound concentrations: 100 nM and 1000 nM (sheet 'Samples'), CATDS: 6.2891353750110596E-2; n = 1
# LYN = conditions: read-out: apparent Kd; compound concentrations: 100 nM and 1000 nM (sheet 'Samples'), CATDS: 6.1198388947790797E-2; n = 1
# MAP2K5 = conditions: read-out: apparent Kd; compound concentrations: 100 nM and 1000 nM (sheet 'Samples'), CATDS: 0.12646942491879101; n = 1
# PTK6 = conditions: read-out: apparent Kd; compound concentrations: 100 nM and 1000 nM (sheet 'Samples'), CATDS: 6.47566338134071E-2; n = 1
# RIPK2 = conditions: read-out: apparent Kd; compound concentrations: 100 nM and 1000 nM (sheet 'Samples'), CATDS: 0.112898428987699; n = 1
# RIPK3 = conditions: read-out: apparent Kd; compound concentrations: 100 nM and 1000 nM (sheet 'Samples'), CATDS: 6.7046149691073503E-2; n = 1
# SRC = conditions: read-out: apparent Kd; compound concentrations: 100 nM and 1000 nM (sheet 'Samples'), CATDS: 7.0333029214927095E-2; n = 1
# YES1 = conditions: read-out: apparent Kd; compound concentrations: 100 nM and 1000 nM (sheet 'Samples'), CATDS: 8.7589956864903007E-2; n = 1
# GAK = conditions: read-out: apparent Kd; compound concentrations: 100 nM and 1000 nM (sheet 'Samples'), CATDS: 0.13668141663723599; n = 1
# MAPK10 = conditions: read-out: apparent Kd; compound concentrations: 100 nM and 1000 nM (sheet 'Samples'), CATDS: 0.12548752602980501; n = 1
# MAPK9 = conditions: read-out: apparent Kd; compound concentrations: 100 nM and 1000 nM (sheet 'Samples'), CATDS: 0.107953199944472; n = 1
# MAPKAPK2 = conditions: read-out: apparent Kd; compound concentrations: 100 nM and 1000 nM (sheet 'Samples'), CATDS: 0.17502946768032501; n = 1
# NQO1 = conditions: read-out: apparent Kd; compound concentrations: 100 nM and 1000 nM (sheet 'Samples'), CATDS: 8.60735929712554E-2; n = 1
# TNIK = conditions: read-out: apparent Kd; compound concentrations: 100 nM and 1000 nM (sheet 'Samples'), CATDS: 0.13491621958450101; n = 1
# CAMK4 = conditions: read-out: apparent Kd; compound concentrations: 100 nM and 1000 nM (sheet 'Samples'), CATDS: 0.39593568375035498; n = 1
# CAMK2D = conditions: read-out: apparent Kd; compound concentrations: 100 nM and 1000 nM (sheet 'Samples'), CATDS: 0.25731079955705399; n = 1
# CDK10 = conditions: read-out: apparent Kd; compound concentrations: 100 nM and 1000 nM (sheet 'Samples'), CATDS: 0.15001944527595701; n = 1
# FN3K = conditions: read-out: apparent Kd; compound concentrations: 100 nM and 1000 nM (sheet 'Samples'), CATDS: 0.12433120780871; n = 1
# ICK = conditions: read-out: apparent Kd; compound concentrations: 100 nM and 1000 nM (sheet 'Samples'), CATDS: 0.14025095323079101; n = 1
# MAPK1 = conditions: read-out: apparent Kd; compound concentrations: 100 nM and 1000 nM (sheet 'Samples'), CATDS: 0.154787589884953; n = 1
# EGFR = conditions: read-out: apparent Kd; compound concentrations: 100 nM and 1000 nM (sheet 'Samples'), CATDS: 0.186882259763333; n = 1
# FN3KRP = conditions: read-out: apparent Kd; compound concentrations: 100 nM and 1000 nM (sheet 'Samples'), CATDS: 0.322807069227038; n = 1
# NQO2 = conditions: read-out: apparent Kd; compound concentrations: 100 nM and 1000 nM (sheet 'Samples'), CATDS: 0.51408272608471794; n = 1
# [1] = compound concentrations:100 nM and 1000 nM (sheet 'Samples')
smiles,measurement,setting,value
O=C(Nc1n[nH]c2nc(-c3ccccc3)c(Br)cc12)C1CC1 [SB-708998],potency estimated from few doses,CDC42BPG; [1],1880 nM
same,potency estimated from few doses,IRAK3,1410 nM
same,potency estimated from few doses,MAPK14; [1],1640 nM
same,potency estimated from few doses,PIK3CA,245 nM
same,potency estimated from few doses,PIK3CD,187 nM
same,potency estimated from few doses,PIM1,1280 nM
same,potency estimated from few doses,STK16,1890 nM
c1ccc(Oc2ccc(Nc3ccnc4cc(-c5ccc(CNCCN6CCOCC6)o5)ccc34)cc2)nc1 [GW567145X],potency estimated from few doses,CAMK2B; CATDS: 8.8630985713884503E-2,448 nM
same,potency estimated from few doses,FLT3,620 nM
same,potency estimated from few doses,FYN,1080 nM
same,potency estimated from few doses,HCK,118 nM
same,potency estimated from few doses,LCK,994 nM
same,potency estimated from few doses,LYN,1080 nM
same,potency estimated from few doses,MAP2K5,239 nM
same,potency estimated from few doses,"MAPK14; compound concentrations: 100 nM and 1000 nM (sheet 'Samples'), CATDS: 5.4651958851346001E-2",1550 nM
same,potency estimated from few doses,PTK6,917 nM
same,potency estimated from few doses,RIPK2,288 nM
same,potency estimated from few doses,RIPK3,837 nM
same,potency estimated from few doses,SRC,742 nM
same,potency estimated from few doses,YES1,459 nM
N#Cc1ccc2c(-c3ccnc(NC4CC4)n3)c(-c3ccc(F)cc3)nn2c1 [GW561436X],potency estimated from few doses,"CDC42BPG; compound concentrations: 100 nM and 1000 nM (sheet 'Samples'), CATDS: 0.104980182660456",1180 nM
same,potency estimated from few doses,GAK,650 nM
same,potency estimated from few doses,MAPK10,775 nM
same,potency estimated from few doses,"MAPK14; compound concentrations: 100 nM and 1000 nM (sheet 'Samples'), CATDS: 0.192952593667473",356 nM
same,potency estimated from few doses,MAPK9,1100 nM
same,potency estimated from few doses,MAPKAPK2,417 nM
same,potency estimated from few doses,NQO1,2220 nM
same,potency estimated from few doses,TNIK,667 nM
C/C(=C1/SC(NCc2cccs2)=NC1=O)c1ccc2ncccc2c1 [RO4607009-000],potency estimated from few doses,CAMK4,2260 nM
same,potency estimated from few doses,"CDC42BPG; compound concentrations: 100 nM and 1000 nM (sheet 'Samples'), CATDS: 0.67827085462466996",701 nM
Cn1cc(C2=C(N3CCOCC3)C(=O)NC2=O)c2ccccc21 [RO3303031-000],potency estimated from few doses,CAMK2B; CATDS: 0.26217327719794398,327 nM
same,potency estimated from few doses,CAMK2D,336 nM
same,potency estimated from few doses,CDK10,957 nM
same,potency estimated from few doses,FN3K,1620 nM
same,potency estimated from few doses,ICK,1140 nM
same,potency estimated from few doses,MAPK1,887 nM
CS(=O)(=O)CCNCc1cc(-c2cc3c(Nc4ccc(OCc5cccc(F)c5)c(Cl)c4)ncnc3s2)cs1 [GSK300014A],potency estimated from few doses,CAMK2B; CATDS: 0.17838032280045099,575 nM
same,potency estimated from few doses,EGFR,481 nM
same,potency estimated from few doses,FN3KRP,112 nM
same,potency estimated from few doses,NQO2,48.6 nM
